Data reported in PubChem BioAssay (Tox21).
Records with an inconclusive call do not appear. Where a call stands in place of a potency, no number is given. Calls of active or inactive are those of the source. Unless noted, calls follow the shape of the dose curve; as a rule, active = well fitted curve in the direction sought with a large enough effect in the repeat runs; inconclusive = weak or mixed curves; inactive = no such curve, though single readings can be large; an effect the other way counts as inactive or inconclusive.

Assays:
[1] = qHTS assay to identify aromatase inhibitors - cell viability counter screen (AID 743084);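 also: cells stimulated with testosterone during compound exposure; nearly all actives have a fitted effect of over 55% in size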
[2] = qHTS assay to identify small molecule that activate the aryl hydrocarbon receptor (AhR) signaling pathway - cell viability counter screen (AID 743086); also: nearly all actives have a fitted effect of over 45% in size; also: potency is read from the fitted curve at half-maximal effect
Method in brief: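 HepG2-AhR-luc (HG2L7.5c1) cells, 4000/well, treated 24 h at 37 C with compound; viability measured as CellTiter-Fluor fluorescence after 30 min in the same wells as the luciferase read.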

[3] = qHTS assay to identify small molecule antagonists of the peroxisome proliferator-activated receptor gamma (PPARg) signaling pathway - cell viability counter screen (AID 743194); also: nearly all actives have a fitted effect of over 55% in size
Method in brief: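 Cytotoxicity counter screen in PPARg-bla HEK293H cells, same wells as reporter assay. Compounds plus 50 nM rosiglitazone (final) for 17 h at 37 C, then viability read by CellTiter-Glo luminescence.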

[4] = qHTS assay for small molecule agonists of the antioxidant response element (ARE) signaling pathway - cell viability counter screen (AID 743203; calls by dose curve; also: nearly all actives have a fitted effect of over 55% in size; also: potency is read from the fitted curve at half-maximal effect)
Method in brief: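 HepG2 cells carrying ARE-driven beta-lactamase; 2,000 cells/well; 5 hrs plating; compound pinned from DMSO; 16 hrs 37C/5% CO2; CellTiter-Glo added; 30 min RT; luminescence.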

[5] = qHTS assay to identify small molecule agonists of the peroxisome proliferator-activated receptor delta (PPARd) signaling pathway - cell viability counter screen (AID 743211); also: nearly all actives have a fitted effect of over 55% in size; also: potency is read from the fitted curve at half-maximal effect
Method in brief: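 Viability was measured as CellTiter-Glo luminescence (30 min, room temperature) in the same wells as the beta-lactamase readout. GeneBLAzer PPARd UAS-bla HEK293H cells received compound after 5 h plating and were incubated 17 h at 37 C.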

[6] = biological target: Peroxisome proliferator-activated receptor delta (Homo sapiens) (UniProt Q03181); experiment: qHTS assay to identify small molecule agonists of the peroxisome proliferator-activated receptor delta (PPARd) signaling pathway (AID 743212; calls by dose curve)
Chain of Peroxisome proliferator-activated receptor delta (Homo sapiens) (Q03181 whole entry, looked up): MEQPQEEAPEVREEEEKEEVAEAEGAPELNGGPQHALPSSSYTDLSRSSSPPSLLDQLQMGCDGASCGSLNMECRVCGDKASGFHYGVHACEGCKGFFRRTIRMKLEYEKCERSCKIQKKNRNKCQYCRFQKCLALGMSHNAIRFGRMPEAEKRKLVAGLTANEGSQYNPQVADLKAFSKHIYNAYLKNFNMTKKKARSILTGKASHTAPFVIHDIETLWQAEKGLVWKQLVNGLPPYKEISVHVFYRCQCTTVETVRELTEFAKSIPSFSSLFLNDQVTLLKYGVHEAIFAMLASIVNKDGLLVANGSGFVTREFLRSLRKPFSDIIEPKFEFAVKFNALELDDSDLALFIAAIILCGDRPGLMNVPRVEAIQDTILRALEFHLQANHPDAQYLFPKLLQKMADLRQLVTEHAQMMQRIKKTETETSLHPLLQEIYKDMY
Method in brief: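 GeneBLAzer UAS-bla HEK293H cells carrying a PPARδ construct were exposed to compounds at 37 °C. Beta-lactamase activity was read by FRET fluorescence after 2 h at room temperature with LiveBLAzer B/G substrate.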

[7] = qHTS assay to identify small molecule antagonists of the peroxisome proliferator-activated receptor delta (PPARd) signaling pathway - cell viability counter screen (AID 743213); also: nearly all actives have a fitted effect of over 50% in size; also: potency is read from the fitted curve at half-maximal effect
Method in brief: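 Same-well viability: cells pre-incubated 5 h, dosed with compound plus 300 nM L165041, kept 17 h at 37 C, FRET substrate 2 h RT, then CellTiter-Glo 30 min RT and luminescence.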

[8] = qHTS assay to identify small molecule antagonists of the farnesoid-X-receptor (FXR) signaling pathway - cell viability counter screen (AID 743221; active = well fitted cell-killing curve with a large enough effect in the repeat runs, not every such curve was filed as active; also: nearly all actives have a fitted effect of over 50% in size)
Method in brief: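 Cytotoxicity counter screen run in the FXR-bla reporter wells: HEK 293T cells exposed to compound with 50 uM (final) chenodeoxycholic acid for 16 h, 37 C, then viability measured by CellTiter-Glo luminescence after 30 min, room temperature.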

[9] = biological target: Vitamin D3 receptor (Homo sapiens) (UniProt P11473); experiment: qHTS assay to identify small molecule agonists of the vitamin D receptor (VDR) signaling pathway (AID 743222; calls by dose curve)
Chain of Vitamin D3 receptor (Homo sapiens) (P11473 whole entry, looked up): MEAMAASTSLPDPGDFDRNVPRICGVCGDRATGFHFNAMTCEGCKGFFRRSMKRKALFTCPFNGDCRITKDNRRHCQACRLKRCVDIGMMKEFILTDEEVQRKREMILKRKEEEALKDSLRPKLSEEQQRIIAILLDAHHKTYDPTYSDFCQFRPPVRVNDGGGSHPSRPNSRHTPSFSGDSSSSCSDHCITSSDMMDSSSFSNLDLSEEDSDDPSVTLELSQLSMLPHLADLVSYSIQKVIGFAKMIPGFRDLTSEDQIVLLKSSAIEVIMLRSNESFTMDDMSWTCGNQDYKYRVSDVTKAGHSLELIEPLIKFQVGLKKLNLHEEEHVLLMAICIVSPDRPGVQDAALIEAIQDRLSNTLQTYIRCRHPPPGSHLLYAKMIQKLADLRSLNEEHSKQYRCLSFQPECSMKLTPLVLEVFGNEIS
Method in brief: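 VDR-bla cells, 2,000/well; 4 h preincubation 37C; cpd (DMSO) 16 h; LiveBLAzer B/G substrate 2 h RT; fluorescence intensity read.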

[10] = qHTS assay for small molecule activators of the heat shock response signaling pathway (AID 743210; active = well fitted activation curve with a large enough effect in the signal ratio in the repeat runs, with a control signal flat, not every such curve was filed as active; the % refers to the signal ratio; also: series mostly up to about 63 µM)
Method in brief: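 HSE-bla HeLa cells (beta-lactamase reporter under heat shock response elements), plated overnight, then exposed to compounds 5 h at 37 C; LiveBLAzer B/G FRET substrate added, 2.5 h at room temperature, fluorescence intensity read.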

[11] = biological target: Peroxisome proliferator-activated receptor delta (Homo sapiens) (UniProt Q03181); experiment: qHTS assay to identify small molecule antagonists of the peroxisome proliferator-activated receptor delta (PPARd) signaling pathway (AID 743215; active = well fitted inhibition curve with a large enough effect in the signal ratio in the repeat runs, not every such curve was filed as active; the % refers to the signal ratio;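 also: cells stimulated with agonist L165041 at 300 nM final during compound exposure; series mostly up to about 62 µM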)
Method in brief: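 Read-out is beta-lactamase FRET fluorescence, measured 2 h after substrate addition at room temperature. Beforehand, UAS-bla HEK293H cells carrying the PPARd reporter were exposed to compounds with L165041 at 300 nM final for 17 h at 37 C.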

[12] = biological target: Bile acid receptor (Homo sapiens) (UniProt Q96RI1); experiment: qHTS assay to identify small molecule agonists of the farnesoid-X-receptor (FXR) signaling pathway (AID 743220; active = well fitted activation curve with a large enough effect in the signal ratio in the repeat runs, not every such curve was filed as active; the % refers to the signal ratio; also: potency is read from the fitted curve at half-maximal effect)
Chain of Bile acid receptor (Homo sapiens) (Q96RI1 whole entry, looked up): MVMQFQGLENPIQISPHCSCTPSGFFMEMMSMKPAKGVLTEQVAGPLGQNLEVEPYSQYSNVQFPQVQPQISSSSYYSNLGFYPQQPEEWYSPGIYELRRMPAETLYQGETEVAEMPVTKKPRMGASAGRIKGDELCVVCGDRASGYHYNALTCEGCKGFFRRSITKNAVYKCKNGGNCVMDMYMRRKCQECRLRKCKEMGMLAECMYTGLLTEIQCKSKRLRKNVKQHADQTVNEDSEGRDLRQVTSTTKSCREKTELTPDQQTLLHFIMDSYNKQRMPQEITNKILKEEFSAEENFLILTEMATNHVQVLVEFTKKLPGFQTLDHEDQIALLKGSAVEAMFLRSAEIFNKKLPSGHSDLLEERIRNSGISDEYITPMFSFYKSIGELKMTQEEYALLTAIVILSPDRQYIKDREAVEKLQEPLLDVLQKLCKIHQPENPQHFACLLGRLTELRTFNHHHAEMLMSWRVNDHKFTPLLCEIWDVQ
Method in brief: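 Beta-lactamase reporter under UAS control in GeneBLAzer FXR HEK 293T cells (5000/well) measured with LiveBLAzer FRET substrate after 2 h at room temperature. Compound exposure lasted 16 h at 37C.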

[13] = biological target: Vitamin D3 receptor (Homo sapiens) (UniProt P11473); experiment: qHTS assay to identify small molecule antagonists of the vitamin D receptor (VDR) signaling pathway (AID 743223; active = well fitted inhibition curve with a large enough effect in the signal ratio in the repeat runs, not every such curve was filed as active; the % refers to the signal ratio)
Method in brief: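 Antagonist mode: compound added to VDR-bla cells alongside agonist 1alpha,25-dihydroxyvitamin D3 (3 nM final), incubation 16 h at 37C. Read-out is LiveBLAzer FRET fluorescence, 2 h at room temperature.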

[14] = biological target: Aryl hydrocarbon receptor (Homo sapiens) (UniProt P35869); experiment: qHTS assay to identify small molecule that activate the aryl hydrocarbon receptor (AhR) signaling pathway (AID 743085); also: nearly all actives have a fitted effect of over 15% in size; also: potency is read from the fitted curve at half-maximal effect;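 as to activation: HG2L7.5c1 human HepG2 liver cells with stably integrated DRE-driven firefly reporter; series mostly up to about 70 µM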
Chain of Aryl hydrocarbon receptor (Homo sapiens) (P35869 whole entry, looked up): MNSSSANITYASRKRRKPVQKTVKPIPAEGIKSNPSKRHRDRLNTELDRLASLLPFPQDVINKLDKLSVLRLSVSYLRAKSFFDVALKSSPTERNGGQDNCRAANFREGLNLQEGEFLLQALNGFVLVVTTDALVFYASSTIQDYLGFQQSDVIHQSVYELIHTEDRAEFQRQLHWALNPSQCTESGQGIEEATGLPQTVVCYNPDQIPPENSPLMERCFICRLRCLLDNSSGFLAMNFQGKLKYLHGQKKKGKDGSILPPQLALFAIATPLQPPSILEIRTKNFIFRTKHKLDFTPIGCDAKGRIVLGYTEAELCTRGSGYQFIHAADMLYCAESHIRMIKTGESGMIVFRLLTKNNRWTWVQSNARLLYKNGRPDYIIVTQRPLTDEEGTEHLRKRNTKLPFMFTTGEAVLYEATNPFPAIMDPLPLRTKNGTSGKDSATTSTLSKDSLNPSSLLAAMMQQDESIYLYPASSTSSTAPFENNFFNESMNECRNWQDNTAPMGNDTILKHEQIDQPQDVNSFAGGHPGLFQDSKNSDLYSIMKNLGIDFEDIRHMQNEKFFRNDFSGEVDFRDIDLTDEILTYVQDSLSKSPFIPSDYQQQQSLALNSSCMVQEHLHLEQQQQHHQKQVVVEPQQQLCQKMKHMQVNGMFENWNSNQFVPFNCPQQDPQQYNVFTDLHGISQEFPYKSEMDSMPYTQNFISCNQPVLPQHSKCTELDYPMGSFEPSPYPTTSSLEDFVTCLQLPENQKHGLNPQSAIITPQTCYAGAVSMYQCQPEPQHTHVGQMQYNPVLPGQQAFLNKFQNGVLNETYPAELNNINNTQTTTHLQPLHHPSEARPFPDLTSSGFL
Method in brief: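 Luminescence (ONE-Glo) from a dioxin-responsive-element luciferase reporter in HG2L7.5c1 HepG2 cells after 24 hr compound exposure at 37C; viability measured by CellTiter-Fluor fluorescence beforehand.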

[15] = qHTS assay for small molecule activators of the heat shock response signaling pathway - cell viability counter screen (AID 743209); also: nearly all actives have a fitted effect of over 50% in size; also: potency is read from the fitted curve at half-maximal effect
Method in brief: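 Luminescence from CellTiter-Glo, added after the beta-lactamase FRET read, gave the viability signal. Cells were HSE-bla HeLa treated with DMSO-dissolved compounds for 5 h at 37 C following overnight plating.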

[16] = qHTS assay for small molecule agonists of the antioxidant response element (ARE) signaling pathway (AID 743202; active = well fitted activation curve with a large enough effect in the signal ratio in the repeat runs, not every such curve was filed as active; the % refers to the signal ratio; also: potency is read from the fitted curve at half-maximal effect)
Method in brief: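 ARE-bla HepG2 cells (beta-lactamase reporter under the antioxidant response element), plated 5 hours, then exposed to compounds 16 hours at 37 C. LiveBLAzer B/G FRET substrate added for 2 hours at room temperature; fluorescence intensity read.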

[17] = biological target: Peroxisome proliferator-activated receptor gamma (Homo sapiens) (UniProt P37231); experiment: qHTS assay to identify small molecule agonists of the peroxisome proliferator-activated receptor gamma (PPARg) signaling pathway (AID 743094; active = well fitted activation curve with a large enough effect in the signal ratio in the repeat runs, not every such curve was filed as active; the % refers to the signal ratio)
Chain of Peroxisome proliferator-activated receptor gamma (Homo sapiens) (P37231 whole entry, looked up): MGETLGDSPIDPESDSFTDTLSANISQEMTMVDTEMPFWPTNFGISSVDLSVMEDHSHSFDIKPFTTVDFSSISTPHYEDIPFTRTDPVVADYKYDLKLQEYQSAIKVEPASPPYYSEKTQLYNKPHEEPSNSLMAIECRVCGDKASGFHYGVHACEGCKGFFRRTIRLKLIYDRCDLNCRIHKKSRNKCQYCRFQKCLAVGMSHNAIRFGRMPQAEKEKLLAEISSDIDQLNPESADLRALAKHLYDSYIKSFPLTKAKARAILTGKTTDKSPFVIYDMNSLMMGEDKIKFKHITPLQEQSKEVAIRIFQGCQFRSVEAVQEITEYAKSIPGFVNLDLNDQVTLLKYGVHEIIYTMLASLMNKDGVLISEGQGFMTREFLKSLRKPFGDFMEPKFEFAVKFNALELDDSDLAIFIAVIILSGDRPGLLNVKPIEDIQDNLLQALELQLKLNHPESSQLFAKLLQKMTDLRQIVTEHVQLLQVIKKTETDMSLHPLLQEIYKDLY
Method in brief: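 Beta-lactamase FRET fluorescence was the read-out after a 1 h room-temperature substrate step, following 17 h compound treatment at 37C of HEK293H cells expressing a UAS-driven bla reporter responsive to PPARg.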

[18] = biological target: Bile acid receptor (Homo sapiens) (UniProt Q96RI1); experiment: qHTS assay to identify small molecule antagonists of the farnesoid-X-receptor (FXR) signaling pathway (AID 743217; active = well fitted inhibition curve with a large enough effect in the signal ratio in the repeat runs, not every such curve was filed as active; the % refers to the signal ratio)
Method in brief: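 HEK 293T FXR-UAS-bla, 5000 cells/well; compound + CDCA 50 uM final; 16 h, 37 °C; B/G FRET substrate 2 h RT; fluorescence.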

[19] = qHTS assay to identify small molecule agonists of the farnesoid-X-receptor (FXR) signaling pathway - cell viability counter screen (AID 743218); also: nearly all actives have a fitted effect of over 45% in size; also: potency is read from the fitted curve at half-maximal effect
Method in brief: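 HEK 293T FXR-bla cells; 5 h pre-incubation, 16 h compound exposure at 37 C; LiveBLAzer substrate 2 h RT, then CellTiter-Glo 30 min RT, luminescence.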

[20] = biological target: Peroxisome proliferator-activated receptor gamma (Homo sapiens) (UniProt P37231); experiment: qHTS assay to identify small molecule antagonists of the peroxisome proliferator-activated receptor gamma (PPARg) signaling pathway (AID 743191; calls by dose curve; also: nearly all actives have a fitted effect of over 30% in size; also: potency is read from the fitted curve at half-maximal effect)
Method in brief: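 GeneBLAzer PPARg UAS-bla HEK293H cells, 5 h post-plating, exposed to compounds 17 h at 37C. LiveBLAzer B/G FRET substrate added for 1 h at room temperature; beta-lactamase reporter read by fluorescence intensity.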

Row | SMILES | Potency [1] | Potency [2] | Potency [3] | Potency [4] | Potency [5] | Potency [6] | Potency [7] | Potency [8] | outcome [9] | Potency [10] | Potency [11] | Potency [12] | outcome [13] | Potency [14] | Potency [15] | Potency [16] | Potency [17] | Potency [18] | Potency [19] | Potency [20]
1 | c1cc[c]([Bi]([c]2ccccc2)[c]2ccccc2)cc1 | inactive | inactive | inactive | inactive | inactive | inactive | inactive | inactive | inactive |  |  |  |  |  |  |  |  |  |  | 
2 | Nc1c(I)cc(I)c(C(=O)N(CCC(=O)O)c2ccccc2)c1I |  |  | inactive | inactive | inactive | inactive | inactive |  |  | inactive | inactive | inactive | inactive |  |  |  |  |  |  | 
3 | O=C(CCCCCCC(=O)Nc1ccccc1)NO |  | inactive |  |  | inactive | inactive | inactive | inactive |  | inactive | inactive |  | inactive | inactive | inactive |  |  |  |  | 
4 | CCCCCCOC(=O)CCCCCCCC(=O)OCCCCCC |  | inactive | inactive | inactive |  | inactive | inactive | inactive | inactive | inactive | inactive |  | inactive |  | inactive |  |  |  |  | 
5 | CN(C)CCOC1=Cc2ccccc2Sc2ccc(Cl)cc21 |  |  | inactive | inactive | 26.6 µM (active) | inactive | 26.6 µM (active) |  |  | inactive |  | inactive |  | inactive | inactive | inactive |  |  |  | 
6 | Cc1ccc(S(=O)(=O)NC2CCCCC2)cc1 |  | inactive | inactive | inactive | inactive | inactive | inactive | inactive |  | inactive | inactive | inactive |  | inactive | inactive |  | inactive | inactive | inactive | 
7 | N#C/C(=C1/SC[C@@H](c2ccc(Cl)cc2Cl)S1)n1ccnc1 |  | inactive | inactive |  | inactive |  |  | inactive |  | inactive |  |  |  |  | inactive |  |  |  | inactive | 
8 | CC1C2CC(CC2C2CCCC(O)C2)C1(C)C (stereo not given) |  | inactive | inactive | 61.1 µM (active) |  | inactive |  |  | inactive |  | inactive | inactive |  | inactive | 49 µM (active) |  |  |  |  | 
9 | COC(=O)c1cc(Cl)ccc1NS(=O)(=O)C(F)(F)F |  |  | inactive | inactive | inactive |  | inactive |  |  | inactive |  | inactive |  |  | inactive |  |  | inactive |  | inactive
10 | O=C(N[C@@H](c1ccccc1)[C@@H]1CCCCN1)c1cccc(C(F)(F)F)c1Cl |  | 24.3 µM (active) |  | 21.7 µM (active) | 27.5 µM (active) |  | 27.5 µM (active) | inactive |  | inactive |  | inactive | inactive |  | inactive |  |  |  | 43.6 µM (active) | 
11 | O=C(N/N=C/c1ccc([N+](=O)[O-])o1)c1ccc(O)cc1 |  | 11.4 µM (active) |  | 23.7 µM (active) | inactive |  | inactive | inactive |  | inactive |  |  |  | inactive | inactive |  | inactive |  | inactive | 
12 | CCc1c2c(nc3ccc(OC(=O)N4CCC(N5CCCCC5)CC4)cc13)-c1cc3c(c(=O)n1C2)COC(=O)[C@]3(O)CC |  | inactive | inactive | inactive | inactive | inactive |  | inactive |  | inactive |  | inactive |  | inactive | inactive |  |  |  | inactive | 
13 | C=CCNc1nc(NCC=C)nc(N2CCN(C(c3ccc(F)cc3)c3ccc(F)cc3)CC2)n1 |  |  | inactive |  |  | inactive | inactive | inactive | inactive | inactive | inactive | inactive | inactive |  | inactive |  |  |  |  | inactive
14 | COc1ccc([C@@H]2Sc3ccccc3NC(=O)[C@@H]2O)cc1 |  |  | inactive | inactive | inactive | inactive |  | inactive | inactive | inactive |  | inactive |  |  | inactive |  |  |  |  | 
15 | C/C=C/C=C/CCCCCCCO |  | inactive | inactive | inactive |  | inactive |  | inactive |  |  |  | inactive |  | inactive |  |  | inactive | inactive | inactive | 
16 | COCCOC(=O)C1=C(C)NC(C)=C(C(=O)OC/C=C/c2ccccc2)C1c1cccc([N+](=O)[O-])c1 (stereo not given) |  |  | inactive |  |  |  | inactive | inactive |  | inactive | inactive | 9.44 µM (active) | inactive | 0.944 µM (active) | inactive |  |  |  | inactive | 18.8 µM (active)
17 | CCCCC1C(=O)N(c2ccccc2)N(c2ccc(O)cc2)C1=O (stereo not given) |  | inactive | inactive | inactive |  |  | inactive |  |  |  | inactive |  |  | inactive |  | 29.8 µM (active) |  |  | inactive | 
18 | C=CC(C)(C)CC(=O)OC |  | inactive | inactive | inactive | inactive | inactive | inactive | inactive | inactive | inactive | inactive | inactive | inactive |  | inactive | inactive |  | inactive |  | 
19 | O=C(CCC1CCN(Cc2ccccc2)CC1)c1ccc2c(c1)NCCCC2 |  |  | inactive | inactive |  |  | inactive | inactive |  | inactive |  |  |  | 23.7 µM (active) | inactive | 23.7 µM (active) | inactive |  | inactive | inactive
20 | O=C(O)c1ccccc1NCCc1ccccc1 |  |  | inactive | inactive | inactive | inactive | inactive | inactive |  | inactive | inactive |  | inactive |  | inactive |  |  |  |  | 
